Results reported in PubChem BioAssay (NCATS).
Inconclusive results are not listed. Entries that show only a call come without a potency. Calls of active or inactive are those of the source. The call rests on the fitted dose curve; in most records, active means well fitted curve in the direction sought with a large enough effect; inconclusive means small, poorly fitted or top-dose-only effect, or another doubt; inactive means no such curve, though single readings can be large; an effect the other way counts as inactive or inconclusive.

Target: Endonuclease 4 (Escherichia coli (strain K12)) (UniProt P0A6C1)
Test: Counterscreen for APE1 Inhibitors: qHTS Validation Assay for Inhibitors of Endonuclease IV (AID 1708)
Details: E. coli endonuclease IV, DNA cleavage fluorescence; series mostly up to 57.1 µM
How it was run: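 qHTS concentration-response format; LOPAC1280 tested under APE1-screen conditions. 2 nM enzyme, 15 min compound preincubation at RT, then 50 nM TAMRA/BHQ-2 abasic substrate; kinetic fluorescence read, three reads at 60 s intervals.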

Row | SMILES | Potency
1 | CCCNC(C)C(=O)Nc1ccccc1C (configuration not stated) | inactive
2 | C[C@]12C=CC(=O)C=C1CC[C@H]1[C@@H]3C[C@@H](O)[C@](O)(C(=O)CO)[C@@]3(C)C[C@H](O)[C@@]12F | inactive
3 | O=C1CC2(CCCC2)CC(=O)N1CCCCN1CCN(c2ncccn2)CC1 | inactive
4 | NC(N)=N/N=C/c1c(Cl)cccc1Cl | inactive
5 | CN(C)C/C=C(/c1ccc(Br)cc1)c1cccnc1 | inactive
6 | C[N+](C)(C)CCOC(=O)CCC(=O)OCC[N+](C)(C)C | inactive
7 | COc1ccc([C@@H]2Sc3ccccc3N(CCN(C)C)C(=O)[C@@H]2OC(C)=O)cc1 | inactive
8 | NS(=O)(=O)c1cc2c(cc1Cl)NC(C1CC3C=CC1C3)NS2(=O)=O (configuration not stated) | inactive
9 | CSc1ccc(C(=O)c2[nH]c(=O)[nH]c2C)cc1 | inactive
10 | NC(=O)c1ncn([C@@H]2O[C@H](CO)[C@@H](O)[C@H]2O)c1O | inactive
11 | CN1CCN(CC(=O)N2c3ccccc3C(=O)Nc3cccnc32)CC1 | inactive
12 | Cc1nnc(SCC2=C(C(=O)O)N3C(=O)[C@@H](NC(=O)Cn4cnnn4)[C@H]3SC2)s1 | inactive
13 | O=C(CCCN1CCC(O)(c2cccc(C(F)(F)F)c2)CC1)c1ccc(F)cc1 | inactive

Test system: not listed separately
Test: qHTS for differential inhibitors of proliferation of Plasmodium falciparum line 7G8 (AID 1815);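 further: parasite growth measured after three days of incubation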; further: potency means the concentration at half of the fitted maximal effect
Details: Plasmodium falciparum 7G8 proliferation inhibition; series mostly up to 28.7 µM

Row | SMILES | Potency
14 | CCCNC(C)C(=O)Nc1ccccc1C (configuration not stated) | inactive
15 | CN(C)C(=O)Oc1ccc[n+](C)c1 | inactive
16 | C[C@]12C=CC(=O)C=C1CC[C@H]1[C@@H]3C[C@@H](O)[C@](O)(C(=O)CO)[C@@]3(C)C[C@H](O)[C@@]12F | inactive
17 | C[n+]1cc2c3c(ccc2c2ccc4cc5c(cc4c21)OCO5)OCO3 | 4.47 µM (active)
18 | Nc1ncn([C@@H]2O[C@H](CO)[C@@H](O)[C@H]2O)c(=O)n1 | inactive
19 | CN(C)C/C=C(/c1ccc(Br)cc1)c1cccnc1 | 7.08 µM (active)
20 | CCOC(=O)C1=C(C)NC(C)=C(C(=O)OC)C1c1cccc(Cl)c1Cl (configuration not stated) | 12.6 µM (active)
21 | C[N+](C)(C)CCOC(=O)CCC(=O)OCC[N+](C)(C)C | inactive
22 | C(=C\c1ccccc1)/CN1CCN(C(c2ccccc2)c2ccccc2)CC1 | 3.98 µM (active)
23 | Cc1nc2c([nH]1)c(=O)n(C)c(=O)n2Cc1ccco1 | inactive
24 | OCCN1CCN(CC/C=C2/c3ccccc3Sc3ccc(C(F)(F)F)cc32)CC1 | 2.51 µM (active)
25 | COCCCC/C(=N\OCCN)c1ccc(C(F)(F)F)cc1 | 10 µM (active)
26 | CCC(=O)c1ccc2c(c1)N(CCCN(C)C)c1ccccc1S2 | 8.91 µM (active)
27 | NS(=O)(=O)c1cc2c(cc1Cl)NC(C1CC3C=CC1C3)NS2(=O)=O (configuration not stated) | inactive
28 | CSc1ccc(C(=O)c2[nH]c(=O)[nH]c2C)cc1 | inactive
29 | C[C@]12CCC(=O)C=C1CC[C@@H]1[C@@H]2C(=O)C[C@@]2(C)[C@H]1CC[C@]2(O)C(=O)CO | inactive
30 | NC(=O)c1ncn([C@@H]2O[C@H](CO)[C@@H](O)[C@H]2O)c1O | inactive
31 | CN1CCN(CC(=O)N2c3ccccc3C(=O)Nc3cccnc32)CC1 | inactive
32 | CCc1cccc(N(C)C(N)=Nc2cccc3ccccc23)c1 | 3.16 µM (active)
33 | CC(=O)[C@]1(O)Cc2c(O)c3c(c(O)c2[C@@H](O[C@H]2C[C@H](N)[C@H](O)[C@H](C)O2)C1)C(=O)c1ccccc1C3=O | 1.58 µM (active)
34 | O=C(CCCN1CCC(O)(c2cccc(C(F)(F)F)c2)CC1)c1ccc(F)cc1 | 3.55 µM (active)
35 | CN(C)C(=O)Oc1cccc([N+](C)(C)C)c1 | inactive
36 | CC(C)(C)NCC(O)c1cc(O)cc(O)c1 (configuration not stated) | inactive
37 | C[C@H](CS)C(=O)N1CCC[C@H]1C(=O)O | inactive
